Data on 89 compounds can be found in PubChem BioAssay AID485272 (The Scripps Research Institute Molecular Screening Center, 2010).

Out of some 330,000 compounds screened, about 1,300 (0.39%) were called active. The list comes from a sample in which actives are over-represented; it also holds similar structures and randomly drawn compounds. A number with no mark means an inactive call.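 The calls were made as follows: active = percent inhibition above a cutoff equal to the mean of all tested compounds plus 3 SD (cut at about 15% in these data); inactive = the rest.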

Protein-arginine deiminase type-4 (Homo sapiens), sequence (Q9UM07 whole entry, looked up): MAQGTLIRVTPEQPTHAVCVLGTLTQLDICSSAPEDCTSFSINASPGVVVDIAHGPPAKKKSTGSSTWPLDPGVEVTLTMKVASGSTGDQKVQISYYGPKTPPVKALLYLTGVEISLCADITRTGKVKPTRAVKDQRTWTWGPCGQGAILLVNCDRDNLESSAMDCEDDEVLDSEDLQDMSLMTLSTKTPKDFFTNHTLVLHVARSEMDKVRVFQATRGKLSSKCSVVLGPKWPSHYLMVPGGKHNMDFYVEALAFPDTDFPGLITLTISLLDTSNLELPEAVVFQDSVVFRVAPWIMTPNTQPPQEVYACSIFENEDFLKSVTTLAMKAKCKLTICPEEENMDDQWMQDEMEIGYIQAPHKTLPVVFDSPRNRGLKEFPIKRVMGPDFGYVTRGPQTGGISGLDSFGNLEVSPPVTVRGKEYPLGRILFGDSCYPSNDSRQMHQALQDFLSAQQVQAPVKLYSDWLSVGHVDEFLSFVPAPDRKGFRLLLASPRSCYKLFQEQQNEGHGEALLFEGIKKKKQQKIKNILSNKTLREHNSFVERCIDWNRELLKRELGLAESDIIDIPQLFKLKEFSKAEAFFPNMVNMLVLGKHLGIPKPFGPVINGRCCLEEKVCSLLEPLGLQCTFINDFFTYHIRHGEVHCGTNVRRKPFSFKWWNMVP

This experiment concerns the target Protein-arginine deiminase type-4 (Homo sapiens) (UniProt Q9UM07). The experiment in a line: human PAD4 inhibitors, primary screen, biochemical, fluorescence polarization, 1536-well format (AID 485272).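 Also: 0% = PAD4 with RCA probe and DMSO and 100% = probe without PAD4.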 The conditions noted are these: recombinant PAD4, RCA probe fluorescence polarization; at 6.36 µM; hits give high values. On the technique in general: Fluorescence polarisation rises when a labelled molecule tumbles more slowly, as on binding a larger partner.
As usually defined, the inhibition is the relative decrease from the control value, in per cent. Regarding `O=C(O)COCC(=O)NCc1csc2ccc(Cl)cc12`, the inhibition is -2.02%. As to `COc1ccc(NC(=O)CSc2nc3ccccc3c(=O)n2C)cc1`, the inhibition was -0.44%.

Take `CC(C)C(=O)N1CC(=O)Nc2ccc(F)cc2C1c1ccc(F)cc1` (centres undefined): the inhibition is 4.93%.

For `CNC(=S)NNC(=O)c1cccn(Cc2ccccc2)c1=O`, the inhibition is -2.2%. Then `COc1ccccc1NC(=S)NC(=O)C(C)C`, with -0.01%; and `CCOC(=O)c1ccc(NNC(C)=O)c([N+](=O)[O-])c1`, with -2.2%. For `COc1ccc(-c2nc(CS(=O)CC(=O)NCc3ccccn3)c(C)o2)cc1` (centres undefined), the inhibition was 30.3% (active).

Turning to `COc1cccc(NC(=O)C2C(c3ccccc3)C2(Cl)Cl)c1` (centres undefined), the inhibition is -7.27%. As for `Cc1nn(C)cc1N1C(=O)c2cccc3c(N)ccc(c23)C1=O`, the inhibition is 26.9% (active). On to `O=C(CSc1nc2ccccc2c(=O)n1-c1ccc(F)cc1)NC1CC1`, for which the inhibition is 1.54%. For `CCN1CC=C2C(C#N)=C(N)C(C#N)(C#N)[C@H](c3ccoc3)[C@H]2C1` the value was 30.4% (active); for `CCc1ccc(NC(=O)NC(C)c2ccc3c(c2)OCO3)cc1` (centres undefined), -1.12%. Turning to `COC(=O)c1c(C)oc2ccc(N(C(=O)Oc3ccccc3)S(=O)(=O)c3ccccc3)cc12`, the inhibition was -4.57%. Take `COc1ccc(S(=O)(=O)N2CCOCC2)cc1NC(=O)COc1ccccc1`: the inhibition is 6.68%. As for `Cc1ccc(C2CC(c3cccc(NS(C)(=O)=O)c3)=NN2S(C)(=O)=O)cc1` (centres undefined), the inhibition is -2.1%. `CCOc1ccc(S(=O)(=O)N2CCN=C2Cc2ccccc2)cc1C`: the inhibition is 0.37%. On to `Cc1ccc(F)cc1NC(=O)Cc1nn(C)c(=O)c2ccccc12`, for which the inhibition is -6.33%. For the compound `O=C(NCC1CCCO1)c1ccc2ccccc2n1` (centres undefined), the inhibition is 0.05%. Regarding `c1ccc2c(C[n+]3csc4ccccc43)cccc2c1`, the inhibition was 58.5% (active). Take `C/C(=N\NC(=O)c1ccoc1C)c1ccccc1O`: the inhibition was -6.31%.

`O=C1CCN(Cc2ccc([N+](=O)[O-])cc2)CCN1[C@H](CO)Cc1ccccc1`: the inhibition was -1.9%.

As for `Cc1nc(N2CCCC2C(=O)O)c2oc3ccccc3c2n1` (centres undefined), the inhibition was -1.75%. Take `Cc1[nH][nH]c(=O)c1C(c1ccc(-c2ccc(Cl)cc2)o1)c1c(C)[nH][nH]c1=O`: the inhibition is 20.2% (active). Consider `O=c1c(F)cn(C2CCCO2)c(=O)n1Cc1ccccc1Cl` (centres undefined), for which the inhibition was -4.61%.

Turning to `O=C(CN1CCCCCC1)Nc1ccc(Br)cc1[N+](=O)[O-]`, the inhibition is 0.42%. As to `CCOC(=O)c1csc(NC(=O)c2ccc(S(=O)(=O)N3CCCC3)cc2)n1`, the inhibition is -3.23%.

`Oc1ccc(/C=N/N(Cc2ccccc2)c2ccccc2)cc1`: the inhibition is 2.9%. As for `Cc1nn(-c2ccccc2)c(C)c1NC(=O)CCl`, the inhibition was 1.95%. On to `COc1ccc(C(=O)Nc2nc(-c3ccc(S(=O)(=O)N4CCOCC4)cc3)cs2)cc1`, for which the inhibition is 17.5% (active). For `CCN(C(=O)CSc1nc(N)cc(=O)[nH]1)C1CCS(=O)(=O)C1` (centres undefined), the inhibition was -0.69%. For `CCCc1cc(=O)[nH]c(SCC(=O)c2cc(C)n(CCC)c2C)n1` the value was 1.34%.

In the case of `COc1ccc(S(=O)(=O)N2CCCCCC2)cc1C(=O)OCC(=O)Nc1cc(C)on1`, the inhibition is -6.43%. As to `CC(C)C(=O)NC(=S)Nc1ccccc1F`, the inhibition is 5.01%.

`O=S(=O)(Nc1ccc(O)c2ccccc12)c1ccc(OC(F)(F)F)cc1`: the inhibition was 20.5% (active). Take `Cc1nnsc1S(=O)(=O)Cc1ccccc1Cl`: the inhibition is -3.79%.

For the compound `CC(=O)N(c1ccc2oc(=O)sc2c1)S(=O)(=O)c1ccc(C)cc1`, the inhibition was 19.6% (active). For `CCOc1ccc(S(=O)(=O)N2CCC(C(=O)NCc3ccccn3)CC2)cc1Cl` the value was -2.62%; for `CCOc1ccc(N2CC(C(=O)NCCN3C(=O)S/C(=C\c4cccnc4)C3=O)CC2=O)cc1` (centres undefined), -4.16%. As for `CCC(CO)Oc1cc(NCc2ccccc2)c2ncn(C3CCCC3)c2c1` (centres undefined), the inhibition is -6.94%. `CC(C)n1cnc2c(NCc3ccccc3)cc(OCC3CCN(C)CC3)cc21`: the inhibition was 16.8% (active).

For `CC1=NN(C(C)C)C(=O)C1`, the inhibition is -8.28%. As to `Cc1cccc(CN2CCN(Cc3cnn(-c4ccccc4F)c3)CC2CCO)n1` (centres undefined), the inhibition is 8.78%. For `C=CCN(C(=O)Nc1ccc2oc(C)nc2c1)c1ccccc1` the value was 39.8% (active). Take `Cc1nn(-c2ccccc2)c2c1C(c1ccc(F)cc1)C(C#N)=C(N)O2` (centres undefined): the inhibition is -1.5%. Turning to `CCCc1cc(=O)[nH]c(SCC(=O)Nc2ccc(S(=O)(=O)N3CCCC3)cc2)n1`, the inhibition was 5.78%. For `Oc1ccc(-c2[nH]ncc2-c2nc3ccccc3s2)c(O)c1` the value was 3.22%; for `CCCCNC(=S)NNC(=O)c1cc(C)on1`, -2.6%. With `c1ccc2c(c1)OCCOCCOCCO2`, the inhibition was 0.83%. In the case of `COc1cc(C(=O)N2C(=O)c3cccc(N)c3C2=O)cc(OC)c1OC`, the inhibition was -3.66%.

As for `CCC(CO)Oc1cc(NC(=O)c2ccc(Cl)cc2)c2ncn(C(C)C)c2c1` (centres undefined), the inhibition was -2.59%. Then `COc1ccc(S(=O)(=O)N2CCOCC2)cc1NC(=O)CSc1ncnc2ccccc12`, with 18.5% (active); and `CCOC(=O)N1CCC(NC(=O)CCc2ccccc2)CC1`, with 1.67%; and `COc1ccc(NC(=O)c2ccccc2[N+](=O)[O-])cc1OC`, with 0.28%. Turning to `Cc1ccc(S(=O)(=O)N(CC(=O)Nc2cccnc2)c2ccc(Br)cc2)cc1`, the inhibition is 1.31%.

Turning to `CN(C(=O)CN1C(=O)CCSc2ccc(S(=O)(=O)N3CCCC3)cc21)c1ccccc1`, the inhibition is -3.61%. Regarding `Cc1ccc(-n2[nH]c(C)c(/C=N/NC(=O)c3cccc([N+](=O)[O-])c3)c2=O)cc1C`, the inhibition was -0.65%. Turning to `CN(C)c1ccc(NC(=O)c2ccncc2)c2ccccc12`, the inhibition is -9.99%. Then `CC(=O)Nc1ccc(N2C(=O)CCC2=O)cc1C`, with 1.44%.

On to `CC(C)C(NC(=O)OCc1ccccc1)C(=O)OCC(=O)N1C(C)CCCC1C` (centres undefined), for which the inhibition is 2.54%. Then `CC1(C)N=C(c2ccccn2)C(C)(C)N1O`, with -1.6%; and `CN(C)c1ccc(N/C=C/C(=O)C(F)(F)F)cc1`, with 38.9% (active). For the compound `COc1ccc(-c2cc(C(=O)NCCCN3CCOCC3)no2)cc1`, the inhibition was -1.77%.

Turning to `CC(C)Cc1nc(Nc2ccc(S(=O)(=O)N3CCCC3)cc2)c2nnn(Cc3ccccc3)c2n1`, the inhibition is -3.06%. Take `O=C(N/C(=C\c1ccc([N+](=O)[O-])cc1)C(=O)N1CCCCC1)c1ccco1`: the inhibition was 2.37%. As for `Cc1c(NC(=O)Nc2ccccc2Cl)sc(=S)n1C`, the inhibition was -3.79%. Then `CCCCNC(=O)CCNC(=O)c1ccc(C(C)(C)C)cc1`, with 2.29%. Take `COCC(C)n1c(C)cc(C(=O)CSc2cc(C)c3ccccc3n2)c1C` (centres undefined): the inhibition is -0.49%.

Turning to `Cc1ccc(C(NC(=O)N2CCCC2)C(Cl)(Cl)Cl)cc1F` (centres undefined), the inhibition is 0.88%. For `CC(NC(=O)c1ccc(Cl)cc1)C(=O)N1CCCCC1` (centres undefined) the value was -2.13%. For `O=c1[nH]n(-c2ccc([N+](=O)[O-])cc2)c(=O)c2ccccc12`, the inhibition is 31.3% (active). As to `O=C1c2oc3ccc(Br)cc3c(=O)c2C(c2cccc(F)c2)N1CCO` (centres undefined), the inhibition is -4.97%. For `COc1cc(/C=C2/C(=O)NN(c3cccc(Cl)c3)C2=O)cc(Br)c1O` the value was -6.98%. Then `CCOC(=O)N1CCN(C(=O)c2ccccc2N(Cc2ccccc2)S(=O)(=O)c2ccc(OC)cc2)CC1`, with -4.41%. For `CCc1nnc(SCc2cccc(F)c2)nc1CC`, the inhibition was 24.2% (active). Consider `COc1cc(OC)c(C(=O)Nc2ccc(N(C)C)cc2)cc1OC`, for which the inhibition was -1.49%.

As to `COc1ccc(C(=O)Nc2ccc(C(=O)NCC3CCCO3)cc2)c(OC)c1OC` (centres undefined), the inhibition was 2.07%. For the compound `COc1cc(OC)cc(C(=O)Nc2ccc(-c3nc4ccccc4o3)c(O)c2)c1`, the inhibition was -9.35%. Then `CC(=O)C(C)n1cnc2scc(-c3ccc(C)cc3)c2c1=O` (centres undefined), with -5.08%; and `Cc1c(-c2nn(C)c(=O)c3ccccc23)oc2ccc(F)cc2c1=O`, with 35.8% (active). As for `N/C(=N\OC(=O)CC1CCCCC1)c1ccccc1`, the inhibition is -1.21%.

Consider `CC(C)C(NC(=O)c1ccc(Cl)cc1)C(=O)O` (centres undefined), for which the inhibition was 33.2% (active).

Take `CCOc1ccc(Br)cc1S(=O)(=O)Nc1ccc(C(=O)OC(C)C(=O)N(C)c2ccccc2)cc1` (centres undefined): the inhibition is 2.93%. For `COc1ccc2cc(C(=O)NCC3CCCO3)[nH]c2c1` (centres undefined), the inhibition was -4.37%. Regarding `Cc1[nH]n(-c2ccc([N+](=O)[O-])cc2)c(=O)c1C=NCCN1CCN(C(=O)c2ccccc2F)CC1`, the inhibition is -1.51%.

In the case of `CC(C)(C)NC(=O)/C(=C/c1cccnc1)NC(=O)c1ccco1`, the inhibition was 0.75%. For the compound `C=CCN1C2CCCC1CC(NC(=S)Nc1cccc(OC)c1)C2` (centres undefined), the inhibition was 3.98%. As for `Cc1ccc(NC(=O)Nc2ccc3oc(C)nc3c2)cc1`, the inhibition was -0.57%.

In the case of `COc1ccccc1C1C(C#N)=C(N)Oc2c1c(-c1ccccc1)nn2-c1ccccc1` (centres undefined), the inhibition is 33.4% (active). Regarding `COCCCNC(NC(=O)c1ccc(C)cc1)C(Cl)(Cl)Cl` (centres undefined), the inhibition was -2.56%.
